Only some compounds are listed: those with a hit (about 4.3% of all), similar ones and a draw of the others.
Anthrax LF inh2 = anthrax lethal factor protease inhibition; P15917; multiplex microsphere protease cleavage assay, LF; inhibition, % at 10 µM; hit rate 0.12% among 360,000; also: plate controls were buffer without enzyme for full effect and enzyme alone for no effect
Autofluor counter = counter-screen for toxin protease inhibitors: compound fluorescence; compound autofluorescence counterscreen, microsphere flow cytometry; hits give high values; fluorescence intensity (concentration not given with the values); hit rate 3.1% among 360,000; AID 624483; in the data active = fluorescence intensity above about 16000; inconclusive = no clear call, values can overlap the other calls
BoNT-F LC inh = blocks Botulinum neurotoxin F light chain protease. inhibition, % at 10 µM. Multiplex microsphere protease cleavage assay, flow cytometry. hit rate 0.22% among 360,000. AID 588497; in the data active = inhibition above about 35%, passing the limit was not always enough; inconclusive = no clear call, values can overlap the other calls; also: plate controls were buffer without enzyme for full effect and enzyme alone for no effect
PfHsp40 yeast = compounds rescuing yeast from Plasmodium falciparum HSP40 toxicity | S. cerevisiae expressing PfHsp40, growth rescue, ATP luminescence | hit rate 0.68% among 340,000 | AID 504582 | growth rescue, % at 12.5 µM; in the data active = growth rescue above about 28%, passing the limit was not always enough; inconclusive = no clear call, values can overlap the other calls;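 also: yeast W303a lacking pdr1 and pdr3 grown in galactose medium; growth measured after three days at 30 °C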
BoNT A protease = BoNT A light chain protease inhibition; multiplex microsphere protease substrate cleavage, flow cytometry; inhibition, % at 10 µM; hit rate 0.17% among 360,000; AID 588499; also: plate controls were buffer without enzyme for full effect and enzyme alone for no effect
MazEF act = MazEF (E. coli) toxin RNase activation; P0AE70; FAM/BHQ RNA-DNA oligo cleavage fluorescence, 5 h; activation, % at 20 µM; hit rate 0.32% among 350,000; AID 504720; in the data active = activation above about 50%
Target sequence (P0AE70 whole entry, looked up): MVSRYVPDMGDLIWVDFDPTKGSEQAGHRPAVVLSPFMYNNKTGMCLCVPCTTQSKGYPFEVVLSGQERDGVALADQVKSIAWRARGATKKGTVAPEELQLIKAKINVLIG
* hit, by the source's call; ? = inconclusive; nt = no result shown; + = active, no number. Rule as the data show it, unless noted: active = inhibition above about 30%; inconclusive = no clear call, values can overlap the other calls; inactive = below that.

SMILES | Anthrax LF inh2 | Autofluor counter | BoNT-F LC inh | PfHsp40 yeast | BoNT A protease | MazEF act
O=C1C2C3C=CC(C3)C2C(=O)N1c1n[nH]c(-c2ccccc2)n1 (stereo not drawn) | -10 | 23080* | 0 | -1 | -1 | 1
CCOc1cc(/C=C/C(=O)OCC(=O)NCC2CCCO2)cc(Cl)c1OC (stereo not drawn) | -6 | 2882 | -13 | -1 | 0 | -3
Cc1ccc2[nH]c3c(c2c1)CN(C(=O)CN1c2ccc(F)cc2CCC1C)CC3 (stereo not drawn) | -8 | 21807* | -11 | 0 | ? | 3
O=C1COc2ccccc2N1Cc1ccccc1Cl | -2 | 9192 | 4 | 50* | -1 | 0
COC(=O)c1ccc(CC(C(=O)c2ccccc2)N(C)C)cc1 (stereo not drawn) | 5 | 4147 | -16 | 1 | -3 | 53*
COc1ccc2ccccc2c1C1CC(=O)N2CN(C)CSC2=C1C#N (stereo not drawn) | 1 | 20088* | -1 | 0 | ? | -1
Cc1ccc(OCCNC(=O)c2ccc(NC(=O)CC3SC(N4CCCC4)=NC3=O)cc2)cc1 (stereo not drawn) | nt | nt | nt | 1 | nt | 5
O=C(CSc1nnc2scc(-c3ccccc3)n12)Nc1nsc(-c2ccccc2)n1 | 0 | 20413* | 2 | 0 | 1 | -10
CC(C)n1c(O)c(C2c3cc(Cl)ccc3Oc3[nH]c(=O)n(C(C)C)c(=O)c32)c(=O)[nH]c1=O (stereo not drawn) | 2 | 6259 | 3 | 281* | -1 | 0
Cc1c(S(=O)(=O)Nc2ccc3c(c2)OCCO3)c(=O)n(C)c(=O)n1C | -8 | 5615 | 5 | -1 | -1 | -2
CC(=O)N1CC[n+]2c(-c3ccc(Cl)cc3)csc21 | 1 | 2614 | -4 | 66* | 0 | 1
CC1CCCC(CC(=O)O)(CC(=O)O)C1 (stereo not drawn) | 2 | 3070 | ? | 0 | -1 | -25
O=C(CCc1ccc(S(=O)(=O)N2CCOCC2)cc1)N1CCCC1 | -2 | 23425* | -3 | -1 | ? | 4
OC(COc1ccc(Cl)cc1Cl)Cn1ccnc1 (stereo not drawn) | -14 | 3651 | 4 | -1 | -2 | 2
O=C(CSc1n[nH]c(-c2ccncc2)n1)NCCc1ccccc1 | 1 | 2758 | -6 | -1 | 0 | 8
CC(=O)c1c(N2CCC(C(N)=O)CC2)nc(=S)n(-c2ccccc2)c1C | -3 | 22860* | -1 | 1 | 0 | -3
Cc1ccccc1C1c2[nH]c3ccccc3c2C[C@H]2C(=O)N(c3ccccc3C(=O)NCCCN3CCOCC3)C(=O)N12 (stereo partly drawn) | 0 | 4916 | 1 | 1 | 0 | 4
CC(C)CNc1nc(NC(C)(C)C)nc(Oc2ccc(=O)[nH]n2)n1 | 3 | 4466 | -1 | 0 | 0 | -1
O=C(C1CCN(S(=O)(=O)c2ccc(F)cc2)CC1)N1CC=C(c2ccccc2)CC1 | -13 | 17943* | 4 | 2 | 4 | 2
CCOC(=O)c1c(C)[nH]c(C(=O)OCC(=O)N2CCN(S(=O)(=O)c3ccc(C)cc3C)CC2)c1C | -5 | 3825 | 0 | 0 | 0 | -15
CC1CCN(Cc2nnc(-c3cccc(Br)c3)o2)CC1 | -11 | 4182 | -24 | -1 | -1 | -5
COc1ccc(CNC(=O)CN2C(=O)CC(c3ccccc3)=Nc3ccccc32)cc1 | 0 | 3881 | -3 | 0 | -1 | -2
O=C(N1CCN(c2ccccc2)CC1)C(F)(F)C(F)(F)F | -4 | 19895* | 0 | 0 | 0 | -1
CCc1nc(N2CCOCC2)c(C#N)c2c1COC(C)(C)C2 | 1 | 3189 | 2 | -2 | 0 | -3
CC(C)(C)NC(=O)COc1ccc(-c2ccccc2)cc1 | -5 | 17169* | -6 | 0 | -3 | -6
SMILES | Anthrax LF inh2 | Autofluor counter | BoNT-F LC inh | PfHsp40 yeast | BoNT A protease | MazEF act
COC(=O)c1ccc(C(=O)OC)c(NC(=O)CN(C)Cc2ccccc2)c1 | 0 | 2060 | -4 | -1 | 0 | -12
CC(OC(=O)CSCC(=O)Nc1ccc(Cl)cc1)C(=O)N(C)Cc1ccccc1 (stereo not drawn) | nt | nt | nt | 0 | nt | 1
CC(=O)NC(Cc1cccc(C)c1)C(=O)NC1CCN(C(=O)NCc2ccccc2)CC1 (stereo not drawn) | 5 | 3628 | 19 | -2 | -1 | 9
CC1CCCCN1S(=O)(=O)c1ccc(NC(=O)c2ccco2)cc1 (stereo not drawn) | -1 | 20490* | -3 | -1 | ? | -8
O=C(CCCCC(=O)NCCCc1ccccc1)NCCCc1ccccc1 | -5 | 4073 | ? | 0 | -4 | -2
Cn1cncc1C#Cc1ccc2cc(C3(O)CCCCC3)oc(=O)c2c1 | -1 | 3290 | 1 | -1 | 0 | 76*
COc1ccc2nc(NC(=O)C3CC(=O)N(c4ccccc4)C3)sc2c1 (stereo not drawn) | 0 | 3885 | -29 | 1 | -2 | -1
CN(C)S(=O)(=O)c1ccc(C(=O)Oc2coc(CSc3ncccn3)cc2=O)cc1 | -2 | 2276 | 1 | 94* | 0 | -7
CCCc1cn(S(=O)(=O)c2ccc(OC)cc2OC)nc1N | -3 | 17146* | -6 | 0 | -4 | 3
Cc1ccccc1N1CCN(Cc2c(C#N)c3ccccc3n2C)CC1 | -1 | 23866* | -6 | 0 | -4 | 2
O=C(COC(=O)c1n[nH]c2ccccc12)NC(=O)NC12CC3CC(CC(C3)C1)C2 | -2 | 19573* | 2 | 0 | ? | -13
COc1ccc(CCNC(=O)COc2cc(O)c3c(c2)OC(C)(C)CC3=O)cc1OC | -4 | 5488 | -3 | -1 | 0 | 4
O=C1C2C3C=CC(C3)C2C(=O)N1c1cccc(N2C(=O)C3C4C=CC(C4)C3C2=O)n1 (stereo not drawn) | -4 | 22915* | -1 | 0 | 0 | -6
Cc1cc(C)nc(SCc2cc(=O)c(OC(=O)c3cccc([N+](=O)[O-])c3)co2)n1 | 1 | 7578 | 33 | -1 | 4 | 5
Cc1ccc(NC(=O)CSc2nnnn2C)cc1S(=O)(=O)N1CCCCC1 | 3 | 3750 | 0 | nt | 0 | -17
CCCC[C@@H]1CC2=C(C(=O)OC(C)(C)O2)[C@@H](c2ccc(F)cc2)O1 | 0 | 6188 | -1 | nt | 0 | nt
Cc1cc(N2CCN(C(=O)c3ccco3)CC2)n2nc(-c3cccc(Cl)c3)cc2n1 | 1 | 16545* | 1 | -1 | ? | 5
Cc1c(/C=N/NC(=O)c2cccnc2)c2ccccc2n1Cc1ccccc1 | -5 | 24760* | 30 | -1 | -8 | 8
CC1(C)CC(=O)C(C=NCCN2CCN(C(=S)Nc3ccc(F)cc3)CC2)=C(O)C1 | -6 | 16455* | -5 | 2 | ? | -4
CCOC(=O)CSc1nnc(-c2ccc(S(=O)(=O)N3CCOCC3)cc2)n1-c1ccccc1 | 1 | 4465 | -6 | 0 | -1 | 4
C[C@]12c3[nH]c4ccccc4c3CCN1C(=O)C(CC(=O)NCCC1=CCCCC1)C[C@@H]2C(=O)N1CCCCC1 (stereo partly drawn) | 6 | 4188 | -6 | 3 | 0 | 4
CCOc1ccc(-c2nnn(CCC(=O)O)n2)cc1OC | -2 | 21762* | 1 | -2 | 1 | 1
CCCC1=C(C(=O)OCC)C2(C(=O)Nc3ccc(C)cc32)C(C#N)=C(N)O1 (stereo not drawn) | 2 | 20310* | 1 | 2 | ? | 7
O=C(NCc1ccccc1)NC1(C(=O)Nc2ccc3c(c2)OCCO3)CCCCC1 | 0 | 22030* | 6 | 2 | 3 | 7
O=C(COc1ccccc1Br)NCc1ccccn1 | -1 | 22895* | 1 | 0 | 0 | 4
CCCCc1nnc(NC(=O)C(C)Sc2nc(N)cc(=O)[nH]2)s1 (stereo not drawn) | 4 | 21210* | 6 | 0 | 5 | -2

Bioassay records: PubChem, several laboratories
